Measured values as given in PubChem BioAssay (NCI).
This is part of a sample that, as a whole, favours compounds with a hit. Of some 83,000 tested, about 20% had one in any assay.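 Cells were grown in 96-well plates and exposed to the test compound at a single concentration for 48 hours; results are reported as percent growth, with values below 10 considered active.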 Unmarked numbers belong to inactive results. Calls of active or inactive are those of the source.

What was measured:
Test in all cases: NCI-60 one-dose screen, 48 h (100 = growth as untreated, 0 = no growth, -100 = all killed)
Details in all cases: 10 µM unless noted
[1] = test system: HCT-15 colon
[2] = test system: HT29 colon
[3] = test system: SNB-75 CNS
[4] = test system: SNB-19 CNS
[5] = test system: U251 CNS
[6] = test system: PC-3 prostate
[7] = test system: SK-MEL-5 melanoma
[8] = test system: LOX IMVI melanoma
[9] = test system: SK-MEL-28 melanoma
[10] = test system: SK-MEL-2 melanoma
[11] = test system: EKVX NSCLC
[12] = test system: SN12C renal
[13] = test system: UO-31 renal
[14] = test system: TK-10 renal
[15] = test system: ACHN renal
[16] = test system: CAKI-1 renal
[17] = test system: A498 renal
[18] = test system: CCRF-CEM leukemia
[19] = test system: MOLT-4 leukemia

| SMILES | growth [1] | growth [2] | growth [3] | growth [4] | growth [5] | growth [6] | growth [7] | growth [8] | growth [9] | growth [10] | growth [11] | growth [12] [%] | growth [13] | growth [14] | growth [15] | growth [16] | growth [17] [%] | growth [18] | growth [19] |
| --- | --- | --- | --- | --- | --- | --- | --- | --- | --- | --- | --- | --- | --- | --- | --- | --- | --- | --- | --- |
| CCC(CC)C(=O)OC(C)COc1ccc(C(C)(C)C)cc1 (centres undefined) | 109% | 71.7% | 94.8% | 103% | 90.1% | 73.2% | 98.7% | 106% | 101% | 101% | 105% | 99.4 | 97.3% | 97% | 102% | 98.8% | 87.8 | 93% | 82.7% |
| CN(C)CCCCC(C(=O)CBr)(c1ccccc1)c1ccccc1 | -33.9% (active) | 8.94% (active) | 46% | 82.6% | 41.5% | 51.6% | 35% | -39% (active) | 23.6% | 53.8% | 48.8% | 20.8 | -56.1% (active) | -47.6% (active) | -65.4% (active) | -23.5% (active) | 40.2 | 5.74% (active) | 0.308% (active) |
| COc1cc2ncnc(Nc3ccc(Oc4ccnc(C)c4)c(C)c3)c2cc1NC(=O)CC1CCSS1 (centres undefined) | -72.4% (active) | -80.7% (active) | -3.3% (active) | -32.2% (active) | -13.4% (active) | -50.3% (active) | -89.1% (active) | -87.8% (active) | -66% (active) | -57.7% (active) | -1.66% (active) | 21.3 | -23.7% (active) | -68.6% (active) | 10.5% | 3.34% (active) | 66.8 | -30.8% (active) | -56.8% (active) |
| CCCCC/C(=C\c1ccccc1)C1OC(C)C(C)O1 (centres undefined) | 109% | 81.3% | 92.2% | 98.6% | 86.3% | 69.6% | 92.8% | 97.9% | 106% | 83.5% | 103% | 97.2 | 101% | 91% | 101% | 93.6% | 105 | 97.2% | 110% |
| Cn1c(=O)c2c(ncn2CC(=O)Nc2ccc(S(N)(=O)=O)cc2)n(C)c1=O | 106% | 94.8% | 87.8% | 102% | 96.6% | 83.4% | 111% | 97.6% | 115% | 104% | 103% | 105 | 88.8% | 91.8% | 111% | 93.8% | 105 | 97.5% | 103% |
| CN(C)c1ccc(N=C2C=CC(=O)C=C2)cc1 | 97.7% | 97.1% | 77.6% | 83.6% | 76.5% | 64.4% | 87.2% | 80.6% | 97.4% | 97.1% | 75.3% | 92 | 73.7% | 111% | 69.3% | 81% | 93.1 | 75.5% | 51.3% |
